# Shown are actives, neighbours in structure and some others; about 6.5% of the full set was active somewhere.
# FMDV antiviral: blocks foot and mouth disease virus | hit rate 1.2% among 410,000 | FMDV antiviral cell-based qHTS | Potency, µM (doses to about 57.9 µM), for the others: top-dose activity change, negative = inhibition, most hits filed as inhibitors | AID 1159524; calls by dose curve; tested in HEK293T cells; note: read-out not given here; potency is the fitted concentration of half-maximal effect; nearly all actives have a fitted effect of over 45% in size
# VACV Venus inh: inhibitors of vaccinia virus (Venus reporter). AID 720580. Vaccinia virus Venus reporter expression, fluorescence. hit rate 0.46% among 330,000. Potency, µM (top dose mostly 36.5 µM), inactives show at the highest dose activity change, negative = inhibition, most hits filed as inhibitors; calls by dose curve; tested in A549 cells; note: potency is the fitted concentration of half-maximal effect; nearly all actives have a fitted effect of over 30% in size
# Marburg entry inh: inhibitors of Marburg virus binding or cell entry; Marburg virus pseudotyped entry inhibition, cell reporter; Potency, µM (titrated, usually from 37.8 µM), for inactives: top-dose activity change, negative = inhibition, actives largely listed as inhibitors; hit rate 1.8% among 300,000; AID 540276; calls by dose curve; tested in HEK293 cells; note: potency is the fitted concentration of half-maximal effect
# HCMV antiviral: human cytomegalovirus inhibition. activity change, negative = inhibition, % at 57.5 µM. hit rate 4.5% among 410,000. HFF cells, HCMV-luciferase reporter, 72 h; active compounds read low; in the data active = activity change below about -60%; inconclusive = no clear call, values can overlap the other calls; inactive = above about -39%
#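 Human foreskin fibroblasts infected with luciferase-reporter HCMV at MOI 1 PFU/cell, compounds at two doses. Luciferase measured 72 h post infection; normalized to buffer-only basal and Salinomycin (10uM) controls.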
# Vaccinia mCherry: inhibitors of vaccinia virus infection (mCherry reporter signal); Potency, µM (titrated, usually from 36.5 µM), for inactives: top-dose activity change, negative = inhibition, actives largely listed as inhibitors; Vaccinia virus mCherry reporter infection, fluorescence; AID 720579; hit rate 0.63% among 310,000; calls by dose curve; tested in A549 cells; note: potency is the fitted concentration of half-maximal effect; nearly all actives have a fitted effect of over 35% in size
# Lassa entry inh: inhibitors of Lassa virus binding or cell entry. Lassa virus pseudotype entry inhibition, cell reporter. Potency, µM (series often up to 37.9 µM), for the others: at the highest dose activity change, negative = inhibition, actives largely listed as inhibitors. hit rate 1.2% among 300,000; calls by dose curve; tested in HEK293 cells; note: potency is the fitted concentration of half-maximal effect; nearly all actives have a fitted effect of over 50% in size
# * = called active by the depositor; i = inactive; ? = inconclusive; / = no result shown; ! = not confirmed by another sample; [ ] = another dose, or the depositor's remark. % is set by controls: 0 for no effect and ±100 for the full control effect.
SMILES,FMDV antiviral,VACV Venus inh,Marburg entry inh,HCMV antiviral,Vaccinia mCherry,Lassa entry inh
O=C(NCc1ccc2c(c1)OCO2)c1c[nH]c2ccc(S(=O)(=O)N3CCOCC3)cc2c1=O,-12%,/,-2%,29,/,0.52µM*
O=S(=O)(c1nccs1)N1CCN(c2nc(-c3cccs3)nc3ccccc23)CC1,/,-6%,/,/,i,/
Nc1ccc(Nc2nc(-c3ccncc3)cs2)cc1,15%,-12%,?,-99*,-21%,?
COc1ccc(/C=N/Nc2nccnc2Cl)c(OC)c1,19%,-1%,21%[46.1 µM],-10,-5%,?
O=C1NC(=S)N(c2ccccc2F)C(=O)/C1=C\c1cccs1,32µM*,82%,?,-7,33%,8%
COC(=O)c1cc(O)cc(OC)c1Oc1cc(C)cc(O)c1C(=O)O,0%,?,/,-106*,?,/
O=C(N/N=C/c1coc2ccc(Cl)cc2c1=O)c1cc(O)cc(O)c1,-21%,-9%,-10%,2,-21%,-2%
Cc1cc(C)n(-c2ccc(C(=O)Nc3ccc(C)c(S(=O)(=O)N4CCOCC4)c3)cc2)n1,14µM*,-24%,10µM*,-83*,?,?
O=C(Nc1cccc(C(=O)N2CCN(c3ccc(F)cc3)CC2)c1)c1nsc2ccccc12,0%,-7%,/,42,-18%,?
CN1CCC(Oc2ccccc2Sc2ccccc2)CC1,?,?,10µM*,-77*,?,8.2µM*
O=C(COc1ccc(S(=O)(=O)N2CCOCC2)cc1)N1CCN(Cc2ccc3c(c2)OCO3)CC1,?,/,-25%,-61*,/,-7%
CC1(C)CC(=O)c2sc(NC(=O)CCS(=O)(=O)c3ccccc3)nc2C1,-8%,?,/,?,?,/
Cc1ccc2c(c1)C(=O)C(=O)N2Cc1ccc(Br)cc1,0%,?,/,-76*,-10%,/
CCOC(=O)C1CCCN(C(=S)Nc2ccc(F)cc2)C1 (stereo unspecified),20%,0%,1%[14.2 µM],-29,-1%,-8%
Cc1ccc(-n2nc(C)c3nc(CCC(=O)Nc4cccc(F)c4)c(=O)n(C)c32)cc1,4%,-5%,/,-11,-13%,-12%[46.1 µM]
CC(=O)Nc1ccc(NC(=O)c2c(C)nn(Cc3ccccc3)c2Cl)cc1,15%,-2%,?,-19,?,-3%[46.1 µM]
CCCCN(C(=O)c1cccc2c(=O)c(C)c(-c3ccccc3)oc12)c1ccccc1,?,/,?,-63*,/,12µM*
CO[C@H]1[C@H](NC(=O)c2ccco2)c2ccccc2C12CCN(Cc1cccn1-c1ccccn1)CC2,1%,-4%,/,/,-16%,/
O=C(CCl)N(C1CCCC1)C1CCS(=O)(=O)C1 (stereo unspecified),-17%,?,?,-83*,?,?
CC1(C)CC2/C(CO)=C/C=C/[C@](C)(O)CC[C@]21O (stereo partly specified),-7%,7%,/,/,-7%,/
Cc1ccc(CN2C(=O)C(=O)c3cc(C)ccc32)cc1,9%,-27%,/,?,-28%,/
O=C(CCCc1ccccc1)Nc1ccc2c(c1)OCCO2,-11%,-2%,?,147,-8%,8.9µM*
COc1ccc2cc(C(=O)N/N=C/c3cc(OC)c(OC)c(OC)c3)[nH]c2c1,6%,/,/,-33,/,/
COc1ccc(C(C(=O)NC(C)(C)C)N(CCc2ccccc2)C(=O)CCC(=O)Nc2cc(C)on2)cc1 (stereo unspecified),35%,-23%,8.9µM*,1,-23%,-4%
CC1CCC(NC(=O)C2(C)CCC(=O)N2Cc2cccnc2)CC1 (stereo unspecified),-23%,-5%,/,28,-13%,/
SMILES,FMDV antiviral,VACV Venus inh,Marburg entry inh,HCMV antiviral,Vaccinia mCherry,Lassa entry inh
O=C(O)c1ccc(Cl)c(N2C(=O)Nc3ccccc3N2O)c1,9%,-6%,/,-61*,-2%,/
COP(=S)(OC)Oc1ccc([N+](=O)[O-])cc1,22µM*,?,/,/,?,/
CCc1ccc(NC(=O)COc2ccc(F)cc2C(=O)c2cnn(-c3ccccc3)c2)cc1,10%,-11%,?,-102*,i,-27%
CCOC(=O)C(C)(C)N(Cc1ccc(C)cc1)S(=O)(=O)c1ccc(Cl)c([N+](=O)[O-])c1,25µM*,?,?,-35,?,?
COc1ccc(C(=O)/C=C2/c3ccccc3CC(C)(C)N2C)cc1,44%,-26%,?,6,-19%,-38%[14.3 µM]
C=C1C(=O)OC2C1C(OC(=O)C(C)=CC)CC(=C)C1C(O)C3OC3(C)C21O (stereo unspecified),28µM*,-15%,-23%,?,-1%,-15%[46.1 µM]
CN1CCN(C(=O)/C=C/c2ccc([N+](=O)[O-])o2)CC1,-16%,?,/,-101*,-23%,/
O=C(OCc1cccnc1)C1=Cc2ccccc2OC1,25%,-3%,-24%[46.1 µM],-103*,-5%,1%
CCN1/C(=C/c2ccc3cc(C)cc(C)c3[n+]2CC)Sc2cc(C)ccc21,?,/,/,-100*,/,/
O=C(Nc1ccc2nc(C3CC3)n(Cc3ccc(F)cc3)c(=O)c2c1)c1ccco1,-20%,?,-29%,-69*,?,?
Cn1cc([N+](=O)[O-])c(C(=O)Nc2ccc(C(=O)N3CCCCC3)cc2)n1,13%,-10%,5%,-34,-24%,0%
Cc1cnnc2ccccc12,/,-5%,/,/,i,/
COC(=O)[C@H]1O[C@@H](c2cc(OC)c(C)c(OC)c2OCc2ccccc2)[C@H](C)[C@@H]2O[C@]12C,/,/,-6%[14.2 µM],/,/,-3%[14.3 µM]
Cc1[nH]c2ccccc2c1C(c1c(C)[nH]c2ccccc12)c1c(C)[nH]c2ccccc12,/,27%,/,/,13%,/
CCN(CC)CCCn1c(C)cc2c(c1=O)[C@@H](c1cccc(Cl)c1)C(C#N)=C(N)O2,/,/,11µM*,/,/,/
N#Cc1ccc2[nH]cc(C3c4cc(F)ccc4C=C(c4ccsc4)N3c3ccc(C#CCCO)cc3)c2c1 (stereo unspecified),-14%,-10%,/,-1,-6%,/
CC(=O)c1c(NCCc2ccccc2)nc(=S)n(-c2ccccc2)c1C,?,/,/,-101*,/,/
CCOc1ccc(Nc2cc(C)nc3ccc(C)cc23)cc1,?,-27%,?,-74*,-23%,11µM*
CC(SC1=NS(=O)(=O)c2ccccc21)C(=O)O (stereo unspecified),/,-16%,/,/,-11%,/
Cc1cccc(C)c1-n1nnnc1C(c1cccs1)N1CCC(n2c(=O)[nH]c3ccccc32)CC1 (stereo unspecified),?,-17%,/,-77*,10%,/
CCOC(=O)/C=C/[C@H](CCc1ccccc1)NC(=O)C(F)(F)F,/,/,/,-19,/,/
CCCN1CNc2c(c(=O)[nH]c(=S)n2CCc2ccc(OC)cc2OC)C1,/,-14%,/,/,i,/
CC(=O)N1c2ccc(S(=O)(=O)N3CCC(C(=O)Nc4cccc(Cl)c4)CC3)cc2CC1C (stereo unspecified),?,/,/,-88*,/,/
CN(c1ccccc1)S(=O)(=O)c1cccc(NC(=O)c2cc(=O)c3ccccc3o2)c1,32µM*,-4%,13µM*,-66*,-12%,?
Cc1cc(OC(C)C(=O)N(Cc2ccco2)Cc2ccco2)cc(C)c1Cl (stereo unspecified),?,-5%,?,36,2%,8%[46.1 µM]
O=C1CCC[C@H]2[C@@H](Cc3ccccc3)[C@@H](NS(=O)(=O)c3cc(Cl)cc(Cl)c3)CC[C@]23CCCN13,/,/,/,28,/,/

# Bioassay records: PubChem BioAssay, National Center for Advancing Translational Sciences (NCATS)
